Compound activity as filed in PubChem.
Shown are actives, neighbours in structure and some others; about 12% of the full set was active somewhere.
HCV inhibitor: blocks hepatitis C virus; Potency, µM (top dose mostly 41.8 µM), inactives show top-dose activity change, negative = inhibition, usual class: inhibitors; Huh7.5.1 HCVcc-Cre infection, luciferase reporter, 44 h; hit rate 3.4% among 340,000; also: % is scaled to controls: 0 for no effect and ±100 for the full control effect
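Seed cells (1,000/well) for 4 h; treat with compound and infect with HCVcc-Cre, moi about 0.5. Incubate 44 h, then detect luciferase activity.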
AMA1 RON2 block: disrupts binding of P. falciparum AMA1 to RON2 | Potency, µM (titrated, usually from 58.2 µM), for the others: top-dose activity change, negative = inhibition, actives largely listed as inhibitors | AlphaScreen AMA1-biotinylated RON2 peptide binding | hit rate 0.2% among 360,000;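 also: 0% = vehicle wells and -100% = peptide control; nearly all actives have a fitted effect of over 45% in size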
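AMA1 (3D7) with his tag at 25 nM final met compounds first, then biotinylated RON2 peptide at 25 nM; detection used donor plus acceptor beads, 10 µg/mL apiece, read by AlphaScreen after 30 min at room temperature.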
Pf growth 48h: P. falciparum growth inhibition at 48 hours (one generation). hit rate 5.9% among 310,000. Potency, µM (top dose mostly 28.7 µM), for inactives: at the top dose activity change, negative = inhibition, actives largely listed as inhibitors. P. falciparum luciferase growth in erythrocytes, 48 h; also: % is scaled to controls: 0 for no effect and ±100 for the full control effect
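Luciferase-expressing parasites in RBCs, 2% Hct / 0.1% parasitemia final; RPMI 1640 + 0.5% Albumax; 37 C, 5% CO2, one generation; luminescence read-out, lower signal = inhibition.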
NS1 function inh: influenza NS1 inhibition | hit rate 0.4% among 270,000 | Potency, µM (titrated, usually from 46.1 µM), for inactives: at the highest dose activity, positive = more growth; calls by dose curve; also: actives are rising curves; nearly all actives have a fitted effect of over 50% in size
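Growth recovery, yeast-based: influenza A NS1 expressed in S. cerevisiae causes slow growth, and suppressors are detected by OD600. The parent strain without NS1 is used as positive control.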
SARS PLpro yeast: SARS-CoV PLP inhibition in yeast; AID 485353; S. cerevisiae expressing SARS-CoV PLpro, growth rescue; hit rate 0.19% among 330,000; Potency, µM (highest dose often 32.9 µM), for the others: top-dose activity, positive = growth rescue, hits mostly activators; calls by dose curve; also: 0% is about no effect; nearly all actives have a fitted effect of over 55% in size
Pf growth 96h: P. falciparum growth inhibition at 96 hour, primary screen for plastid delayed-death inhibitors | P. falciparum luciferase reporter growth, 96 h | Potency, µM (series often up to 28.7 µM), inactives show at the top dose activity change, negative = inhibition, actives largely listed as inhibitors | hit rate 6.9% among 320,000 | AID 504834; also: % is scaled to controls: 0 for no effect and ±100 for the full control effect
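Delayed-death screen, second-generation endpoint: infected erythrocytes, 2% hematocrit, 0.05% parasitemia final; 96 hours at 37 C, 5% CO2; luciferase detection reagent; luminescence decrease equals reduced growth.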
Numbers without * were called inactive; u = inconclusive; x = not tested or not shown; [ ] = remark or other dose. Unless noted, calls follow the shape of the dose curve; as a rule, active = well fitted curve in the direction sought with a large enough effect; inconclusive = small, poorly fitted or top-dose-only effect, or another doubt; inactive = no such curve, though single readings can be large; an effect the other way counts as inactive or inconclusive. Potency is read from the fitted curve at half-maximal effect.

SMILES	HCV inhibitor	AMA1 RON2 block	Pf growth 48h	NS1 function inh	SARS PLpro yeast	Pf growth 96h
CCOc1ccccc1NC(=O)CCCn1cc([N+](=O)[O-])cn1	-21%	-1%	11%	x	-4%	3.3µM*
COC(=O)C(=N/Nc1ccccc1C(=O)OC)/C(C)=N/O	u	20%	59%	-87%	-20%	52%
CCOC(=O)C(CCCCOc1ccc([N+](=O)[O-])cc1)C(=O)OCC	9%	17%	16%	-42%	-9%	u
COc1ncccc1C(=O)N1CCCC(N2CCN(c3cccc(Cl)c3)CC2)C1 (centres undefined)	u	-2%	-29%	-5%	2%	u
COc1ccc(NC(=O)CN(C)C(=O)CSc2nc3ccccc3s2)cc1	-23%	0%	-6%	x	x	0%
COc1cc(NC(=O)NCC2CCN(Cc3ccccc3Cl)CC2)cc(OC)c1OC	-28%	9%	u	-1%	-1%	-1%
C[C@@H]1c2cccc(O)c2C(O)=C2C(=O)[C@@]3(O)C(O)=C(C(N)=O)C(=O)[C@@H](N(C)C)[C@@H]3[C@@H](O)[C@@H]21	x	x	7.6µM*	x	x	1.5µM*
CC1=NN(c2ccc(S(=O)(=O)O)cc2C)C(=O)C1	12%	8%	4%	3%	0%	-7%
c1ccc2c(CCN3CCCCC3)c[nH]c2c1	x	0%	x	x	x	x
CC(=O)Oc1ccccc1C(=O)NC(C)CCc1ccccc1 (centres undefined)	u	2%	15µM*	-45%	-3%	u
COc1ccc2cc(-c3[nH]ncc3CN3CCCC3c3nonc3C)ccc2c1 (centres undefined)	u	-7%	-22%	0%	-1%	4.7µM*
COC(=O)C1=C(c2cccc(OCc3ccccc3)c2)C[C@@H]2CC[C@H]1N2C(=O)NCc1cccc(C(F)(F)F)c1	u	-5%	13µM*	x	-3%	u
CCc1cc(=O)oc2c(C)c(OC(C)C(=O)N3CC[C@@]4(O)CCCC[C@H]4C3)ccc12 (some centres undefined)	0.89µM*	11%	u	3%	4%	12µM*
Cc1nnc(NC(=O)CSc2ccccc2N)s1	-7%	2%	27%	11%	1%	u
Cc1ccc(C(=O)NNC(=O)C(NC(=O)c2cccc(C)c2)C(C)C)cc1 (centres undefined)	9%	67%	u	x	-5%	-27%
COC(=O)C1=C(c2ccc(OC)c(OC)c2)C[C@@H]2CC[C@H]1N2C(=O)NCc1cccc2ccccc12	-21%	5%	0.52µM*	x	-9%	0.23µM*
CSCCC(NC(=O)c1ccc(Cl)cc1Cl)C(=O)N1CCN(C(=O)c2ccccc2)CC1 (centres undefined)	-23%	-2%	x	x	x	x
COc1cc2c(cc1NC(=S)Nc1ccccc1C)oc1ccccc12	u	-25%	35%	-1%	-7%	x
O=C1c2cccc3cccc(c23)C(=O)N1CCN1CCN(C(=S)Nc2ccccc2)CC1	u	-7%	42%	12%	8%	15µM*
O=C1c2ccccc2C(=O)c2c1cccc2N1CCOCC1	22µM*	u	15%	-101%	2%	103%
CN(C1CCCCC1)S(=O)(=O)c1ccc(NC(=O)CCC(=O)O)cc1	24%	2%	-3%	20%	-17%	u
O=C(NCCN1CCCCC1)c1ccc(Oc2cc(Cl)cc(Cl)c2)o1	u	11%	7.4µM*	7%	0%	4.7µM*
CC(C)c1cccc(C(C)C)c1OCCCCCN1CCOCC1	-15%	-4%	x	x	x	x
CCOC(=O)C1=C(C)NC2=C(C(=O)CC(C)(C)C2)C1c1ccc(N(C)C)cc1 (centres undefined)	u	-3%	12µM*	-15%	1%	u
CC(OC(=O)CC1CCCC1)C(=O)Nc1ccc(S(N)(=O)=O)cc1 (centres undefined)	9%	1%	4%	x	-1%	15%
SMILES	HCV inhibitor	AMA1 RON2 block	Pf growth 48h	NS1 function inh	SARS PLpro yeast	Pf growth 96h
CCOC(=O)C1CCN(Cc2ccc3ccccc3c2)CC1	-10%	u	-1%	0%	-4%	13µM*
CC1=C(Nc2ccc(C(=O)O)cc2)C(=O)c2ccccc2C1=O	u	-12%	52%	-2%	-5%	26%
NC(=O)c1ccccc1NC(=O)/C=C/C(=O)O	18%	-11%	x	-7%	1%	-38%
CN(C(=O)C1CCC(CNS(=O)(=O)c2cccc3cccnc23)CC1)C1CCCCC1 (centres undefined)	u	-6%	u	7%	-5%	u
Cc1ccc(C(=O)N2CCN(c3ccccc3Cl)CC2)cc1[N+](=O)[O-]	u	-17%	u	x	-11%	21%
COC(=O)c1sccc1NC(=S)N1CCCC(C)C1 (centres undefined)	-10%	-5%	12µM*	-49%	-14%	u
CCN(CC)S(=O)(=O)c1ccc2oc(SCC3CN=C(c4ccc(OC)cc4)S3)nc2c1 (centres undefined)	11µM*	1%	u	-33%	-4%	79%
Cc1ccn2c(Nc3ccccc3C)c(-c3ccccn3)nc2c1	4µM*	-54%	u	x	-33%	-15%
COc1cc(C(CC(=O)N2CCCC2)c2c(OC)cc(OC)c3ccc(=O)oc23)cc(OC)c1OC (centres undefined)	7%	15%	13µM*	0%	1%	13µM*
Cc1cc(NC(=O)CCCC(=O)N(CC(=O)NC2CCCCC2)c2ccccc2)no1	3%	-7%	-22%	u	1%	1%
CN1C2CCC1CC(OC(c1ccccc1)c1ccc(Cl)cc1)C2 (centres undefined)	x	x	4.8µM*	-31%	x	9%
CC1CCCCC1NC1CCN(C)CC1 (centres undefined)	u	-2%	-7%	21%	-2%	9.3µM*
CCCN(C(=O)CSc1nc2cc(S(=O)(=O)N(CC)CC)ccc2o1)C1CCS(=O)(=O)C1 (centres undefined)	u	14%	u	x	5%	5.2µM*
CCCCN(C=O)c1c(CC)nc2c(OCc3ccc(Cl)cc3Cl)cccn12	x	8%	x	x	x	x
CCC(C)C(N)C(=O)O (centres undefined)	x	x	-4%	x	x	-7%
COc1cnn(Cc2ccccc2)c(=O)c1SCc1ccccc1	24%	4%	1%	-11%	7%	-19%
O=C(Cc1cccs1)N1CCCC(c2nc3c(nnn3Cc3cccc(Cl)c3)c(=O)[nH]2)C1 (centres undefined)	4%	-17%	8.3µM*	5%	u	-8%
O=C(NCc1ccco1)c1ccc(CNc2c(N3CCCCC3)c(=O)c2=O)cc1	4%	-4%	6%	-4%	2%	10µM*
